Calls of active or inactive are those of the source. Unless noted, the rule behind the calls is not given here.

Drawing on PubChem BioAssay, this text covers z-score and composite z-score for nine molecules.

The nature of experiment [1]: A549 cell viability effects, profiling panel, calcein-AM fluorescence, 48 h, basal (AID 1162). Note: test concentration not given here. Particulars: higher = more signal.
The nature of experiment [2]: adipocyte viability effects, profiling panel, cell-based, 3T3-L1 adipocytes, calcein-AM fluorescence, 48 h, basal (AID 1163). Note: test concentration not given here. Particulars: 3T3-L1 adipocytes viability, higher = more signal.
The nature of experiment [3]: HepG2 cell viability effects, profiling panel, calcein-AM fluorescence, 48 h, basal (AID 1164). Note: test concentration not given here. Particulars: higher = more signal.
Experiment [4] is described as follows: MM1S cell viability effects, profiling panel, calcein-AM fluorescence, 48 h, basal (AID 1165).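 Note: viability of MM1S multiple myeloma cells under basal unstimulated conditions; test concentration not given here.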 Particulars: higher = more signal.
Experiment [5] can be described thus: basal RPMI8226 viability, no added stimulus, profiling panel, cell-based, calcein-AM fluorescence, 48 h, PK04 Diversity Set (AID 1166).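 Note: cells grown under basal conditions without added stimulus; test concentration not given here.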 Particulars: RPMI8226 myeloma viability, higher = more signal.
Experiment [6] is described as follows: basal HepG2 mitochondrial membrane potential changes, profiling panel, cell-based, JC-1 fluorescence, 24 h, 100 nL compound (AID 1167). Note: test concentration not given here. Particulars: higher = more signal.
Experiment [7] can be described thus: basal 3T3-L1 adipocyte mitochondrial potential changes, profiling panel, cell-based, JC-1 fluorescence, 3T3-L1 adipocytes, 24 h, 100 nL compound (AID 1168). Note: test concentration not given here. Particulars: JC-1 mitochondrial fluorescence, higher = more signal, called active from +8 up or from −8 down.
Experiment [8] in a line: basal RPMI8226 mitochondrial membrane potential changes, profiling panel, cell-based, JC-1 fluorescence, 24 h, 100 nL compound (AID 1169). Note: test concentration not given here. Particulars: RPMI8226 myeloma, JC-1 mitochondrial potential fluorescence, higher = more signal.
The nature of experiment [9]: basal MM1S mitochondrial membrane potential changes, profiling panel, cell-based, JC-1 fluorescence, 24 h, 100 nL compound (AID 1170). Note: test concentration not given here. Particulars: higher = more signal.
Experiment [10] in a line: A549 lung cancer cell viability effects, profiling panel, resazurin fluorescence, 24 h, PK04 Diversity Set (AID 1171). Note: test concentration not given here. Particulars: higher = more signal, called active from +8 up or from −8 down. Background: Alamar Blue is a resazurin reagent that responds to reducing activity.
A short description of experiment [11]: HepG2 liver cancer cell viability effects, profiling panel, resazurin fluorescence, 24 h, PK04 Diversity Set (AID 1172). Note: test concentration not given here. Particulars: higher = more signal.
Experiment [12] is described as follows: basal S. cerevisiae growth modulation, no modifier, primary screen, OD600, strain BY4716, 24 h, basal condition (AID 1173). Particulars: OD600, 24 h, higher = more signal, called active from +8 up or from −8 down.
Experiment [13] in a line: MM1S myeloma cell viability, profiling panel, resazurin fluorescence, basal, 24 h, PK04 Diversity Set (AID 1174). Note: test concentration not given here. Particulars: higher = more signal, called active from +8 up or from −8 down.
For experiment [14], the target named is Dihydroorotate dehydrogenase (quinone), mitochondrial (Plasmodium falciparum (isolate 3D7)) (UniProt Q08210). The experiment in a line: PfDHODH enzyme inhibitors, primary screen, biochemical, C-terminal His tag, absorbance 600 nm (AID 1175).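 Note: recombinant parasite enzyme with a five histidine tag at its C terminus; test concentration not given here.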 Particulars: DCIP absorbance 600 nm, higher = more signal, called active from +8 up or from −8 down.
The nature of experiment [15]: P. aeruginosa biofilm formation inhibitors, primary screen, strain PAO1, LB-PBS medium, absorbance 600 nm (AID 1176). Note: test concentration not given here. Particulars: P. aeruginosa PAO1 growth/biofilm, A600, 12 h; higher = more signal.
Experiment [16] is described as follows: S. cerevisiae RM11-1a growth modifiers, primary screen, strain RM11-1a, OD600, basal, 24 h (AID 1177).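 Note: cultures grown under basal conditions with no added stressor; test concentration not given here.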 Particulars: OD600, 24 h, higher = more signal, called active from +8 up or from −8 down.
The nature of experiment [17]: E. coli acrAB mutant growth effects, primary screen, E. coli filamentation inducers, strain DRC39, OD650, 24 h (AID 1178).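 Note: growth measured as culture turbidity by optical density at 650 nm; test concentration not given here.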 Particulars: higher = more signal, called active from +8 up or from −8 down.
Experiment [18] in a line: E. coli acrAB mutant growth effects, primary screen, E. coli filamentation inducers, strain DRC39, OD650, 48 h (AID 1179).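 Note: screen aims at cell division blockers that make cells filament.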 Particulars: E. coli DRC39 delta-acrAB growth, higher = more signal, called active from +8 up or from −8 down.
The nature of experiment [19]: RPMI8226 myeloma cell viability, profiling panel, resazurin fluorescence, basal, 24 h, PK04 Diversity Set (AID 1180).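 Note: RPMI8826 multiple myeloma cell line at 5000 cells per well; test concentration not given here.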 Particulars: higher = more signal.
In experiment [20] the target is E3 ubiquitin-protein ligase XIAP (Homo sapiens) (UniProt P98170). The experiment in a line: XIAP binders, primary screen, biophysical, small-molecule microarray, fluorescence 635 nm (AID 1181).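 Note: score merges 667 nm emission and signal to noise over triplicate slides.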 Particulars: small-molecule microarray binding, higher = more signal.
E3 ubiquitin-protein ligase XIAP (Homo sapiens), sequence (P98170 whole entry, looked up): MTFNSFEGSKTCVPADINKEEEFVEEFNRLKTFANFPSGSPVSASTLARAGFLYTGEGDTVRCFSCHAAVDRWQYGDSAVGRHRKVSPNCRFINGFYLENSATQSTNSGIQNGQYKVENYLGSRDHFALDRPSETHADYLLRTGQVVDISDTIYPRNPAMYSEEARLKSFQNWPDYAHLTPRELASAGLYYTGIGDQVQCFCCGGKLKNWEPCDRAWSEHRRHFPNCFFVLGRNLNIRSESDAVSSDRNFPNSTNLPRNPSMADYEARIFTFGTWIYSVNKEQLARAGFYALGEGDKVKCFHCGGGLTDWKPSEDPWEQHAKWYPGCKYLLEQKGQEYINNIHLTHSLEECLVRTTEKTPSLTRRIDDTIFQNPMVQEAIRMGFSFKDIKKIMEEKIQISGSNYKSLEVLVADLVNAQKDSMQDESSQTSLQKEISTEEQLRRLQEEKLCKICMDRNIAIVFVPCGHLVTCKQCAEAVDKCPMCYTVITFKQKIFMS

Dihydroorotate dehydrogenase (quinone), mitochondrial (Plasmodium falciparum (isolate 3D7)), sequence (Q08210 whole entry, looked up): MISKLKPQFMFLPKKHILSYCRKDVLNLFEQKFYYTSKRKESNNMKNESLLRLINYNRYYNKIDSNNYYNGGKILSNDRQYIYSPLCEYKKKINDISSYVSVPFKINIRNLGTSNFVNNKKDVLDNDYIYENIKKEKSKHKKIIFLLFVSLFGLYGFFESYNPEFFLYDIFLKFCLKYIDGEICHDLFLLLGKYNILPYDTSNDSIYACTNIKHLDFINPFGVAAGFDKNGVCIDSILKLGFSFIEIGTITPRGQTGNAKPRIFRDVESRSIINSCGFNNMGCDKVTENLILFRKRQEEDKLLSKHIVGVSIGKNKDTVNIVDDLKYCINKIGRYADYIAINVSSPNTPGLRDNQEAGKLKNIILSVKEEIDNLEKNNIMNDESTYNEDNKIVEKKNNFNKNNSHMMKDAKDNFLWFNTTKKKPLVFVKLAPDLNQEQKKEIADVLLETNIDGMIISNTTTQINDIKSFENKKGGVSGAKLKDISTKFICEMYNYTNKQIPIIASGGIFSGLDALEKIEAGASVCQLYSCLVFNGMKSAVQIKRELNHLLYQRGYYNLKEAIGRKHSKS

On to `COC(=O)c1c(CC[C@@H](CO)NC(=O)NCCn2cc(C3(O)CCCC3)nn2)oc(C(C)=O)c1C(=O)OC`, for which the z-score in [1] is -0.298; in experiment [2], 0.154; in experiment [3], 0.122; in [4], 0.454; in experiment [5], 0.206; in [6], -0.0184. In addition, the z-score in [7] is -0.543 (inactive); in [8], 0.586; in experiment [9], -0.152; in [10], -0.957 (inactive); in experiment [11], -0.777; in experiment [12], -0.394 (inactive). For the same molecule, the z-score is -0.691 (inactive) in experiment [13]; 0.173 (inactive) in experiment [15]; -0.77 (inactive) in [16]; -0.426 (inactive) in [17]; -0.828 (inactive) in experiment [18]; -0.581 in experiment [19]. The figures for the composite z-score in [14] and in experiment [20] were -0.35 (inactive) and -0.0343, respectively.
For `C#C[C@H](O[Si](C#Cc1ccc(Oc2ccccc2)cc1)(C(C)C)C(C)C)c1ccccc1`, the z-score was -2.21 in experiment [1]; -1.19 in experiment [2]; -1.48 in experiment [3]; -3.02 in experiment [4]; -4.16 in [5]; -3.3 in experiment [6]. Besides, the z-score in experiment [7] is -0.805 (inactive); in experiment [8], -0.836; in experiment [9], -1.34; in experiment [10] it was -1.3 (inactive); in experiment [11], -1.03; in experiment [12], -12.7 (active). For the same molecule, the z-score was -0.675 (inactive) in experiment [13]; 0.702 (inactive) in experiment [15]; 0.619 (inactive) in experiment [16]; -0.363 (inactive) in [17]; -0.172 (inactive) in [18]; -1.73 in [19]. For the same molecule, the composite z-score was -0.289 (inactive) in experiment [14] and -0.132 in experiment [20].
Take `CCOC(=O)C[C@H]1[C@H](OC(=O)c2ccc(C(=O)c3ccccc3)cc2)[C@@H](NC(=O)c2ccccc2)c2cc(OCCCO)ccc2N1C(=O)c1ccc2ccccc2n1`: the z-score in experiment [1] was 0.29; in experiment [2] it was -0.356; in experiment [3] it was 0.74; in [4], 0.294; in experiment [5], -0.465; in [6], 1. Besides, the z-score is 1.76 (inactive) in experiment [7]; -0.517 in experiment [8]; -0.386 in experiment [9]; -0.142 (inactive) in experiment [10]; -0.524 in experiment [11]; 0.47 (inactive) in experiment [12]. For the same molecule, the z-score in experiment [13] is -0.145 (inactive); in experiment [15], 0.207 (inactive); in experiment [16] it was -0.0205 (inactive); in [17], -0.674 (inactive); in experiment [18], -0.374 (inactive); in [19], -0.0826. For the same molecule, the composite z-score is -0.0918 (inactive) in experiment [14] and 0.0997 in experiment [20].
Take `C=CCC(OC(C)=O)[C@@H]1[C@@H](N(Cc2cccc3ccccc23)C(=O)c2ccc(-c3ccccc3)cc2)c2cc(OCCCO)ccc2N1C(=O)c1ccc2ccccc2c1` (stereo not given in full): the z-score in [1] is -0.525; in [2] it was -0.526; in experiment [3], -0.62; in experiment [4], 0.279; in [5], -0.494; in [6], 1.62. In addition, the z-score in experiment [7] is -0.693 (inactive); in [8], -0.011; in [9], -0.000791; in experiment [10], 1.09 (inactive); in experiment [11], 0.256; in experiment [12] it was 1.04 (inactive). Also, the z-score in experiment [13] was 0.163 (inactive); in experiment [15] it was 0.845 (inactive); in experiment [16], 0.132 (inactive); in experiment [17], 0.0986 (inactive); in [18], 0.295 (inactive); in experiment [19], 1.23. For the same molecule, the composite z-score is -0.149 (inactive) in experiment [14] and 0.0463 in [20].
`CN(C)CCCCCCNC(=O)[C@H]1C[C@H]2C(=O)N3CCC[C@H]3C(=O)N2[C@H]1c1ccc(O)cc1`: the z-score in experiment [1] was -0.79; in [2], 0.627; in experiment [3], -0.952; in experiment [4], -0.567; in experiment [5] it was -0.554; in [6], 0.661. Moreover, the z-score in experiment [7] was 0.597 (inactive); in [8], 0.262; in experiment [9], 0.538; in experiment [10] it was -0.636 (inactive); in experiment [11], -0.564; in [12] it was -0.444 (inactive). Moreover, the z-score in experiment [13] is 0.472 (inactive); in [15], 1.44 (inactive); in experiment [16], -0.327 (inactive); in experiment [17], 0.113 (inactive); in experiment [18], -0.523 (inactive); in experiment [19], -0.0213. Moreover, the composite z-score in [14] is -1.76 (inactive); in [20] it was 0.23.
On to `CO[C@H]1O[C@H](CO)[C@@H](OC(=O)Nc2ccc(Oc3ccccc3)cc2)[C@H](OC(=O)Nc2ccc3c(c2)OCO3)[C@H]1OC(=O)Nc1ccc2c(c1)OCO2`, for which the z-score in experiment [1] is -0.331; in [2], 0.377; in experiment [3] it was 0.106; in [4], -0.789; in experiment [5], -0.594; in experiment [6] it was -0.185. Moreover, the z-score in experiment [7] is 2.17 (inactive); in experiment [8] it was -0.583; in experiment [9], 0.818; in [10], 0.104 (inactive); in [11], -0.692; in experiment [12] it was 0.759 (inactive). The z-score in experiment [13] was 0.0487 (inactive); in experiment [15], 2.07 (inactive); in experiment [16] it was 1.11 (inactive); in [17], 1.65 (inactive); in experiment [18] it was 0.0431 (inactive); in experiment [19], 0.404. The composite z-score was -0.227 (inactive) in experiment [14] and -0.0795 in experiment [20].
Consider `COc1ccc(C(=O)Nc2ccc(CN3C(=O)[C@]4(O[C@H](CCO)[C@@H]([Si](C)(C)c5ccc(OC)cc5)[C@@H]4C)c4ccccc43)cc2)cc1`, for which the z-score was -3.8 in experiment [1]; -0.0656 in [2]; -4.64 in experiment [3]; -2.62 in experiment [4]; -4.35 in [5]; -2.72 in [6]. Also, the z-score in experiment [7] is 1.36 (inactive); in experiment [8], -1.06; in experiment [9], -2.28; in experiment [10] it was -3.79 (inactive); in experiment [11], -5.44; in experiment [12] it was -3.84 (inactive). Further, the z-score in experiment [13] is -9.1 (active); in [15] it was 2.16 (inactive); in [16], 4.35 (inactive); in experiment [17], 0.65 (inactive); in experiment [18], -0.416 (inactive); in [19] it was -6.25. Further, the composite z-score in experiment [14] was 0.132 (inactive); in [20] it was 0.0623.
For `Cc1nc2cc(Br)ccc2c(=O)o1`, the z-score in experiment [1] was 0.504; in [2], 0.703; in experiment [3], 0.368; in [4], 0.729; in [5] it was 0.834; in experiment [6], 1.37. Besides, the z-score in experiment [7] was 0.499 (inactive); in experiment [8] it was 0.649; in experiment [9], 0.392; in experiment [10], 0.235 (inactive); in experiment [11], 0.817; in [12], -0.691 (inactive). In addition, the z-score is 0.065 (inactive) in [13]; -0.214 (inactive) in experiment [15]; -1.08 (inactive) in experiment [16]; 0.705 (inactive) in experiment [17]; 1.42 (inactive) in [18]; 1.21 in [19]. In addition, the composite z-score is -0.442 (inactive) in experiment [14] and -0.0426 in [20].
Regarding `COCCOC(=O)N1C(=O)[C@@]2(c3cc(C#CC4(O)CCCCCC4)ccc31)[C@H](c1ccc(OCCO)cc1)N1[C@H](c3ccccc3)[C@H](c3ccccc3)OC(=O)[C@H]1[C@@H]2C(=O)N1CCN(c2ncccn2)CC1`, the z-score is -0.147 in experiment [1]; -0.507 in experiment [2]; -0.0949 in experiment [3]; -0.373 in experiment [4]; 0.182 in [5]; -0.643 in experiment [6]. Further, the z-score is 0.295 (inactive) in [7]; -0.266 in [8]; -1.19 in [9]; -0.473 (inactive) in [10]; -0.0209 in experiment [11]; 2.29 (inactive) in experiment [12]. The z-score in [13] was -0.549 (inactive); in experiment [15], 2.57 (inactive); in [16], 3.15 (inactive); in experiment [17], -0.534 (inactive); in experiment [18], -0.477 (inactive); in [19], -0.305. The values for the composite z-score in experiment [14] and in [20] were -1.64 (inactive) and -0.0582, respectively.
